This is an account of results in paper PMC7862700, “An all-to-all approach to the identification of sequence-specific readers for epigenetic DNA modifications on cytosine”.

Experiment in all cases: DAPPL (digital affinity profiling via proximity ligation, sequencing); 10 mM Tris-HCl pH 7.5, 50 mM NaCl, 1 mM DTT, 4% glycerol, room temperature, 30 min; GST-TFs on glutathione beads, 16-mer random dsDNA library, 0.1% formaldehyde crosslink after washing; high values mean tight binding
For assay [1], the target named is T1, FEV (Homo sapiens, UniProt Q99581 1-238).
T1 sequence: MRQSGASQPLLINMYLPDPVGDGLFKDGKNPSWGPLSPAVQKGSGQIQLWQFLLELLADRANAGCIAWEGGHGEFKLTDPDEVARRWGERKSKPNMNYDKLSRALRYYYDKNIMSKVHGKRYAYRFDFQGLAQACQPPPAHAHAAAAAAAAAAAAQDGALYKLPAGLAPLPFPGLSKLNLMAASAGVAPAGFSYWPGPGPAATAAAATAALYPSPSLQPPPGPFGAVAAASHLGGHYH
The following applies: protein: recombinant; tags: N-terminal GST; dsDNA, one strand shown. Summed up:
(§1)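 Yeast served to express human transcription factors as GST fusions, which were then captured on glutathione beads and labelled with DNA barcodes. Pooled with a tag-only sample, they were incubated with 200 nmole of a 16-mer random double-stranded DNA library for 30 min at room temperature in Tris/NaCl/DTT/glycerol buffer, washed, crosslinked with 0.1% formaldehyde, ligated by proximity, amplified by PCR and sequenced. Dividing each hexamer's read frequency for a factor by its frequency for the tag-only sample gives the binding signal.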

Assay [2] concerns the target ETV5 (Homo sapiens, UniProt P41161 1-510). The following applies: protein: recombinant; tags: N-terminal GST; dsDNA, one strand shown. Summed up:
as §1

The target in assay [3] is HSF1 (Homo sapiens, UniProt Q00613 1-529). The following applies: protein: recombinant; tags: N-terminal GST; chain copies: 3; dsDNA, one strand shown. Summed up:
as §1

Assay [4] deals with T2, SPIC (Homo sapiens, UniProt Q8N5J4 1-248).
T2 sequence: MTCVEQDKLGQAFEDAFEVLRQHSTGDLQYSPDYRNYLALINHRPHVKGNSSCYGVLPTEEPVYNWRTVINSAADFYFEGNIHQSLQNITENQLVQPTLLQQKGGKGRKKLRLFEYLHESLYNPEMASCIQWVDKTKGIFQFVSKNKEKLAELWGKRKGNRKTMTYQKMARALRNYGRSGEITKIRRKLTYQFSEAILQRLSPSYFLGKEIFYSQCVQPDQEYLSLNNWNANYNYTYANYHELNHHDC
The following applies: protein: recombinant; tags: N-terminal GST; dsDNA, one strand shown. Summed up:
as §1

The target in assay [5] is ELF4 (Homo sapiens, UniProt Q99607 1-663). The following applies: protein: recombinant; tags: N-terminal GST; dsDNA, one strand shown. Summed up: as §1
Sequence of ELF4 (Q99607 whole entry): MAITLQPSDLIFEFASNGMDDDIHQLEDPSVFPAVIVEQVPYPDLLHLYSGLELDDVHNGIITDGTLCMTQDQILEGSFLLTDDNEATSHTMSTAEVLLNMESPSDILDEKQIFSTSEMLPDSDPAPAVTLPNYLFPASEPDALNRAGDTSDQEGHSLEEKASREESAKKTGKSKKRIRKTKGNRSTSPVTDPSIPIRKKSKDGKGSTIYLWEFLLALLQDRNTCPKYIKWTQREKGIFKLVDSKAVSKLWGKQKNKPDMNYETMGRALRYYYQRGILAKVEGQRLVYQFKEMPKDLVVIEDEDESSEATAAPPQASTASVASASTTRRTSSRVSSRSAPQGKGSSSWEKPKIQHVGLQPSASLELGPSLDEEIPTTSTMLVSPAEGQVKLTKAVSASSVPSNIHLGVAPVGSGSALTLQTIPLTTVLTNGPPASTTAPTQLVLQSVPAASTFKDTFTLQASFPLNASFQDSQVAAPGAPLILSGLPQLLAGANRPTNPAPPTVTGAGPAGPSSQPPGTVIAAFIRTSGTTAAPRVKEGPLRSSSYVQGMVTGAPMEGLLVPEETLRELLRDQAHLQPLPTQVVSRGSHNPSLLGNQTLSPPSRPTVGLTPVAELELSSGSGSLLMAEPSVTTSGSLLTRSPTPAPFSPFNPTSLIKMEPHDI
In assay [6] the target is T3, ELK4 (Homo sapiens, UniProt P28324-2 1-405).
T3 sequence: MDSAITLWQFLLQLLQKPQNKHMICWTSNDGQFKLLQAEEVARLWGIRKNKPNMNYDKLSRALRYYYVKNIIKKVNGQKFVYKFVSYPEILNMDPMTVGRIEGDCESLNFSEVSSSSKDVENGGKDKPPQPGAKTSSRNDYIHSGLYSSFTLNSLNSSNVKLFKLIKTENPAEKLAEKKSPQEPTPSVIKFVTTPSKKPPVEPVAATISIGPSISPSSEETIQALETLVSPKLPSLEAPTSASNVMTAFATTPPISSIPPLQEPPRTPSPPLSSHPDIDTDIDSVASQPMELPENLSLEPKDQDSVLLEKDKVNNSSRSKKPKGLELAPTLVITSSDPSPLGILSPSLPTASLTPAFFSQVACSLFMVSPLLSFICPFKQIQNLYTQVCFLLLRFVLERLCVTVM
The following applies: protein: recombinant; tags: N-terminal GST; dsDNA, one strand shown. Summed up: as §1

The target in assay [7] is T4, ETV2 (Homo sapiens, UniProt O00321 1-342).
T4 sequence: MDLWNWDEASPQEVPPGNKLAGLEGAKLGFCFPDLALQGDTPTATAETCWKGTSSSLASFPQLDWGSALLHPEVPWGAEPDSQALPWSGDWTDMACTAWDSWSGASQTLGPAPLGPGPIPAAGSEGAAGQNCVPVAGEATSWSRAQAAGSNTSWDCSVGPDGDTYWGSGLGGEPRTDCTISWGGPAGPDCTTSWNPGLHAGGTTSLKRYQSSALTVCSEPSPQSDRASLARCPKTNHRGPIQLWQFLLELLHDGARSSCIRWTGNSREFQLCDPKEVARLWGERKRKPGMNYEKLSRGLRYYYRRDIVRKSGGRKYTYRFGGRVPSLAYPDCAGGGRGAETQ
The following applies: protein: recombinant; tags: N-terminal GST; dsDNA, one strand shown. The method in brief: as §1

Assay [8] addresses T5, ELF3 (Homo sapiens, UniProt P78545 1-371).
T5 sequence: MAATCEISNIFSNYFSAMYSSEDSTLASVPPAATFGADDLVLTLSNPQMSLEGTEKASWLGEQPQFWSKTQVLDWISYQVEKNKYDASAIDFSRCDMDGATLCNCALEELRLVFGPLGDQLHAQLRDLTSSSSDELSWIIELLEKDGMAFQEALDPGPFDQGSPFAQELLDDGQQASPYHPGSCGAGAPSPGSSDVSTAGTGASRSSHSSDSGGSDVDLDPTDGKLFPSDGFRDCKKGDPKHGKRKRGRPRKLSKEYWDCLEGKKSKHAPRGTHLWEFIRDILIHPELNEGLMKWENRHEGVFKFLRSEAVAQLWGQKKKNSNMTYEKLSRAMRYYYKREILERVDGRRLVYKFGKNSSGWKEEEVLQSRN
The following applies: protein: recombinant; tags: N-terminal GST; dsDNA, one strand shown. Summed up:
as §1

In assay [9] the target is CRX (Homo sapiens, UniProt O43186 1-299). The following applies: protein: recombinant; tags: N-terminal GST; dsDNA, one strand shown. Summed up: as §1
Sequence of CRX (O43186 whole entry): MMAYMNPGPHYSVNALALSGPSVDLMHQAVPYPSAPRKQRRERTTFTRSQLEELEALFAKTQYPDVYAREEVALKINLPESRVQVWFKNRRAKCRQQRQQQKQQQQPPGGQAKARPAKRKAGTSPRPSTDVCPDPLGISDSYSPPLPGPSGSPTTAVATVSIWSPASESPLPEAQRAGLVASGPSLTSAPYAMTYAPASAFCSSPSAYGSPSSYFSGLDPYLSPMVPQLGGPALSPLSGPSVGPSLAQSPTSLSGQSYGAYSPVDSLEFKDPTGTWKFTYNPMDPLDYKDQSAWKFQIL
For assay [10], the target named is ETV1 (Homo sapiens, UniProt P50549 1-477). The following applies: protein: recombinant; tags: N-terminal GST; dsDNA, one strand shown. The method in brief:
as §1

Assay [11] concerns the target T6, ERF (Homo sapiens, UniProt P50548 1-548).
T6 sequence: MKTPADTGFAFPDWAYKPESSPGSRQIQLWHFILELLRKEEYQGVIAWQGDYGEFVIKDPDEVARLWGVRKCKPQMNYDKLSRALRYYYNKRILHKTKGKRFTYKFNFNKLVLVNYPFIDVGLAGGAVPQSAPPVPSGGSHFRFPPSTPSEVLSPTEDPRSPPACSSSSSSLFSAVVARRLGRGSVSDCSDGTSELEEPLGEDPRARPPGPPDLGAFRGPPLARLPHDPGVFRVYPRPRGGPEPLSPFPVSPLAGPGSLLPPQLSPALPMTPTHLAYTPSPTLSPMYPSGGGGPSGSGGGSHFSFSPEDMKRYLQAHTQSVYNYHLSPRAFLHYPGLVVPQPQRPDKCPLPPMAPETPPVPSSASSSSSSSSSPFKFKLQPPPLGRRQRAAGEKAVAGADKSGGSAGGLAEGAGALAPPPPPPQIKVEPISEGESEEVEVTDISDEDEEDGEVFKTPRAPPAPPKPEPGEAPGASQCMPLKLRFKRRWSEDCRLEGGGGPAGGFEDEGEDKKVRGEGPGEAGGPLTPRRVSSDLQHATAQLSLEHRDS
The following applies: protein: recombinant; tags: N-terminal GST; dsDNA, one strand shown. Summed up:
as §1

Assay [12] addresses T7, ETV3L (Homo sapiens, UniProt Q6ZN32 1-361).
T7 sequence: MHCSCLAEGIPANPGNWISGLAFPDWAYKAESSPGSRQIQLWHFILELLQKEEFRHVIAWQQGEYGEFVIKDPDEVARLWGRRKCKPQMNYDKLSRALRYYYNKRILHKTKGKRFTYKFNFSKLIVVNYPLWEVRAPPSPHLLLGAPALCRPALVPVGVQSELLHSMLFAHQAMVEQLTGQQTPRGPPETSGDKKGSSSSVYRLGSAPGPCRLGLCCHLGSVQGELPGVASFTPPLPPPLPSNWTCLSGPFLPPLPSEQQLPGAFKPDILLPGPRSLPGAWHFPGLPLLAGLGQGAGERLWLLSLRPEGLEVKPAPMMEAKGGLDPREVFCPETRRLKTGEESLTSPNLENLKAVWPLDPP
The following applies: protein: recombinant; tags: N-terminal GST; dsDNA, one strand shown. Summed up:
as §1

The target of assay [13] is T8, ETS2 (Homo sapiens, UniProt P15036 1-469).
T8 sequence: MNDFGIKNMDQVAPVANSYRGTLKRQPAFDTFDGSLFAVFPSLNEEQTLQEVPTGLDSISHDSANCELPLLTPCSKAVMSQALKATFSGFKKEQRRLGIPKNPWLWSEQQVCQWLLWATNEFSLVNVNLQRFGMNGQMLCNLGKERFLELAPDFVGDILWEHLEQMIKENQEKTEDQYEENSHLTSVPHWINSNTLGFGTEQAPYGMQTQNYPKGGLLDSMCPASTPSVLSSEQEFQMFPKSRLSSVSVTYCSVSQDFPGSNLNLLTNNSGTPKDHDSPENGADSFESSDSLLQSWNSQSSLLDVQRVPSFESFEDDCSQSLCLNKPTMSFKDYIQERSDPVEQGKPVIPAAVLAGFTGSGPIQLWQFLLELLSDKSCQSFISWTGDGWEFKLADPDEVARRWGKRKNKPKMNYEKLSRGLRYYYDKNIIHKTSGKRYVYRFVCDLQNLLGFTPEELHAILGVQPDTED
The following applies: protein: recombinant; tags: N-terminal GST; dsDNA, one strand shown. The method in brief:
as §1

Assay [14] addresses T9, SPDEF (Homo sapiens, UniProt O95238 1-335).
T9 sequence: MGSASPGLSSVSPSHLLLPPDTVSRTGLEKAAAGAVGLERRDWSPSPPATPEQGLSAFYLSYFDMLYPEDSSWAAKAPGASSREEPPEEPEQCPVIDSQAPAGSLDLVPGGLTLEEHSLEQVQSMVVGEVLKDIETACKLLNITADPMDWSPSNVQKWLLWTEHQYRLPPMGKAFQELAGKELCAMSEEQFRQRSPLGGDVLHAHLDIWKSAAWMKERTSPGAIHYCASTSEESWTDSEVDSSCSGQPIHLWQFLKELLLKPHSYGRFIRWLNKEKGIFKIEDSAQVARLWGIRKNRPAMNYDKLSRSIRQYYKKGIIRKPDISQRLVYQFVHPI
The following applies: protein: recombinant; tags: N-terminal GST; dsDNA, one strand shown. Summed up: as §1

The target of assay [15] is T10, ETV7 (Homo sapiens, UniProt Q9Y603 1-341).
T10 sequence: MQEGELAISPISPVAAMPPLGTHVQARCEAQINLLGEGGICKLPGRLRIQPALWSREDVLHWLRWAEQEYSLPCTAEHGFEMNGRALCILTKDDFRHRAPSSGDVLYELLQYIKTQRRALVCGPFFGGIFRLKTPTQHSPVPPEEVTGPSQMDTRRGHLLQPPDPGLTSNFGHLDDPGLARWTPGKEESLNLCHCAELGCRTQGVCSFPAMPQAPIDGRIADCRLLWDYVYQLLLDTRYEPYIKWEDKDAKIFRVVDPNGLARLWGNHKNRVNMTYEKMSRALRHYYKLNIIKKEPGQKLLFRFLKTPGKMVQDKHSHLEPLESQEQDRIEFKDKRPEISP
The following applies: protein: recombinant; tags: N-terminal GST; dsDNA, one strand shown. The method in brief: as §1

Assay [16] addresses T11, ELF5 (Homo sapiens, UniProt Q9UKW6-2 1-255).
T11 sequence: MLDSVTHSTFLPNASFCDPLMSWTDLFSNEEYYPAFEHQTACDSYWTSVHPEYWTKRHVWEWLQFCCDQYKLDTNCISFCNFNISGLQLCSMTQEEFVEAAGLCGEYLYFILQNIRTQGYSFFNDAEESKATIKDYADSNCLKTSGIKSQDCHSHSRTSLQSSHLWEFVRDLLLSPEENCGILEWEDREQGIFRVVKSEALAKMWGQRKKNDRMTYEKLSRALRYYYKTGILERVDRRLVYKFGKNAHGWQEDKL
The following applies: protein: recombinant; tags: N-terminal GST; dsDNA, one strand shown. Summed up:
as §1

In assay [17] the target is T12, ETV3 (Homo sapiens, UniProt P41162-2 1-143).
T12 sequence: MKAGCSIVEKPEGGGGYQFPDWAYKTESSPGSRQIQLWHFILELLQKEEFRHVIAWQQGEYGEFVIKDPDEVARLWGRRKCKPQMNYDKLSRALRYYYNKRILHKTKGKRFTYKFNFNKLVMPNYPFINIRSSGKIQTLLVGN
The following applies: protein: recombinant; tags: N-terminal GST; dsDNA, one strand shown. Summed up:
as §1

In assay [18] the target is ETV6 (Homo sapiens, UniProt P41212 1-452). The following applies: protein: recombinant; tags: N-terminal GST; dsDNA, one strand shown. Summed up: as §1
Sequence of ETV6 (P41212 whole entry): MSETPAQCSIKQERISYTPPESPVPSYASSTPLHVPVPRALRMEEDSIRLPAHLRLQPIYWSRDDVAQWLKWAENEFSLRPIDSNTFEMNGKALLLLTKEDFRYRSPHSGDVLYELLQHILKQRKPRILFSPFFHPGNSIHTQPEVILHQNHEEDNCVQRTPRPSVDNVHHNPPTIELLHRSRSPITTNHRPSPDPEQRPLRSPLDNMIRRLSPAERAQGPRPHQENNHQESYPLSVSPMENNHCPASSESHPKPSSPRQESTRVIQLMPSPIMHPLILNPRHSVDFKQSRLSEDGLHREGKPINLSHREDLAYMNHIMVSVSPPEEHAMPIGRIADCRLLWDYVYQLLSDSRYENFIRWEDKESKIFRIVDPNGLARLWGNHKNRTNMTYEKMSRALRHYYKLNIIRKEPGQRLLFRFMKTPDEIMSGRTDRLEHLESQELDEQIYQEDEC

Sequence of ETV1 (P50549 whole entry): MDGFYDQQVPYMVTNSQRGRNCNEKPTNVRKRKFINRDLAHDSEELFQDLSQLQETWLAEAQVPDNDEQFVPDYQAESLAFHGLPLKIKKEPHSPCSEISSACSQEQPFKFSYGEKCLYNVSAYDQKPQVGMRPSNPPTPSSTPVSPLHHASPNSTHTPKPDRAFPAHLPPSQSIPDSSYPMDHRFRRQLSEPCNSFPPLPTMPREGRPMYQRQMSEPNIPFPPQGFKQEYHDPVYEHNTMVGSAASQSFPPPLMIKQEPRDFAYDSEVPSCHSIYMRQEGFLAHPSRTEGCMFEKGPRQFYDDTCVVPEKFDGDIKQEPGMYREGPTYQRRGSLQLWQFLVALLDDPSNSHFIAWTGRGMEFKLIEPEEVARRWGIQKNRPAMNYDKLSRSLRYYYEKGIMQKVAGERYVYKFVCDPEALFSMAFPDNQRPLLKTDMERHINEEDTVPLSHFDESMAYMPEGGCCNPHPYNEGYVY
Sequence of HSF1 (Q00613 whole entry): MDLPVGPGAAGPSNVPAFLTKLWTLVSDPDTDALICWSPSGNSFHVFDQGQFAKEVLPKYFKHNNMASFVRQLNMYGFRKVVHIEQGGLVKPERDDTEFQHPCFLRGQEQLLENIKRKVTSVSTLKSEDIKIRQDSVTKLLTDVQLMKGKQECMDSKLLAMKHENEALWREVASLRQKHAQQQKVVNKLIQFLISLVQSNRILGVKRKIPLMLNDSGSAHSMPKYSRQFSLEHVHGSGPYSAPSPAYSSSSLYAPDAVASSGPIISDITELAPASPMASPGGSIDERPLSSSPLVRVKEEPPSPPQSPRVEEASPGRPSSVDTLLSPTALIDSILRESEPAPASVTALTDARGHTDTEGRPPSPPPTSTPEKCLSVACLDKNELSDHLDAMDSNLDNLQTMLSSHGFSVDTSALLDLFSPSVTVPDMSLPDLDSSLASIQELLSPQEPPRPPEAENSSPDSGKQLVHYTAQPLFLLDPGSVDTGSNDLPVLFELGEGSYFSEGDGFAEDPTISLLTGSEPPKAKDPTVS
Sequence of ETV5 (P41161 whole entry): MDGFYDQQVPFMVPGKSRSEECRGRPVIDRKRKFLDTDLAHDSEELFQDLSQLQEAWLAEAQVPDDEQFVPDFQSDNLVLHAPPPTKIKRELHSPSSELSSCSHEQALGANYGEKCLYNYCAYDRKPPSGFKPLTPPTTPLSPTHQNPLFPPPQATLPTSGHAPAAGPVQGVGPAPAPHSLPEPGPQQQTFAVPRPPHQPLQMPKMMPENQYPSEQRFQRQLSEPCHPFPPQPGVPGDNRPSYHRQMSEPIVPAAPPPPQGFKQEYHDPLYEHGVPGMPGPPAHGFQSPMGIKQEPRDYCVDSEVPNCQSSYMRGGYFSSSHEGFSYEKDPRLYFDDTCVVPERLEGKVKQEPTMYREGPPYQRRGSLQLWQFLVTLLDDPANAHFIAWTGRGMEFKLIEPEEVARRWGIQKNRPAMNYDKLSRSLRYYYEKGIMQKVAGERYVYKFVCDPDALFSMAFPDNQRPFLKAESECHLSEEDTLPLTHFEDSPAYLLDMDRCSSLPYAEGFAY

Turning to TATCCT, the binding signal in assay [1] was 1.94 fold enrichment (6-mer frequency, TF over GST control); in [2] it was 1.95 fold enrichment (6-mer frequency, TF over GST control); in assay [3], 1.72 fold enrichment (6-mer frequency, TF over GST control); in assay [4], 1.87 fold enrichment (6-mer frequency, TF over GST control); in assay [5] it was 1.65 fold enrichment (6-mer frequency, TF over GST control); in [6], 1.83 fold enrichment (6-mer frequency, TF over GST control). Also, the binding signal in assay [7] is 1.93 fold enrichment (6-mer frequency, TF over GST control); in assay [8], 1.59 fold enrichment (6-mer frequency, TF over GST control); in assay [9] it was 2.28 fold enrichment (6-mer frequency, TF over GST control); in assay [10], 1.72 fold enrichment (6-mer frequency, TF over GST control); in assay [11], 1.67 fold enrichment (6-mer frequency, TF over GST control); in [12] it was 1.82 fold enrichment (6-mer frequency, TF over GST control). The binding signal in [13] is 1.81 fold enrichment (6-mer frequency, TF over GST control); in [14] it was 2.67 fold enrichment (6-mer frequency, TF over GST control); in [15] it was 1.67 fold enrichment (6-mer frequency, TF over GST control); in assay [16], 2.65 fold enrichment (6-mer frequency, TF over GST control); in assay [17] it was 1.8 fold enrichment (6-mer frequency, TF over GST control); in [18], 1.82 fold enrichment (6-mer frequency, TF over GST control).
